# Source: PubChem BioAssay (National Center for Advancing Translational Sciences (NCATS))
# Shown are actives, neighbours in structure and some others; about 3.3% of the full set was active somewhere.
# AmpC detergent: qHTS Inhibitors of AmpC Beta-Lactamase (assay with detergent). P00811. AmpC hydrolysis of nitrocefin, absorbance 480 nm, 0.01% Triton. Potency, µM (titrated, usually from 114 µM), inactives show top-dose activity change, negative = inhibition, actives largely listed as inhibitors. 370,000 compounds, 0.041% hits;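 also: 0% = no-compound wells and -100% = no-enzyme wells; nearly all actives have a fitted effect of over 25% in size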
# Target sequence (P00811 whole entry, looked up): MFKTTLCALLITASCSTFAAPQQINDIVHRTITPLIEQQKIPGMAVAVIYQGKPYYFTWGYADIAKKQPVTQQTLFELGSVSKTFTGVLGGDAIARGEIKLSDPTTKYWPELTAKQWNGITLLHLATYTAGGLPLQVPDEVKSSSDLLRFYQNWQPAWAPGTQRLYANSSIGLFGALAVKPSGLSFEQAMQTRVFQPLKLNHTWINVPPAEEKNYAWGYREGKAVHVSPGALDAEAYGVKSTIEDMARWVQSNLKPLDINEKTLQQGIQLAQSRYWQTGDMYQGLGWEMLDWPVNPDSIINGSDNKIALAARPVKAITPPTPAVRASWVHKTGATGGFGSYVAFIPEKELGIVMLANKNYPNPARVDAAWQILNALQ
#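 20 mM phosphate pH 7.0 + 0.01% (detergent screen) or 0.0001% Triton X-100; 5.3 nM AmpC reagent; cpd preinc 15 min RT; nitrocefin (800 uM stock) to start; A480 q20 s × 4 min; Activity was normalised to no-enzyme and no-compound control wells.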
# AmpC no deterg: qHTS Inhibitors of AmpC Beta-Lactamase (assay without detergent) | AmpC nitrocefin hydrolysis, absorbance 480 nm, 0.0001% Triton | 330,000 compounds, 0.52% hits | Potency, µM (highest dose often 57.1 µM), for inactives: top-dose activity change, negative = inhibition, usual class: inhibitors;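 also: plate controls were no compound for no effect and no enzyme for full effect; nearly all actives have a fitted effect of over 20% in size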
#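 20 mM phosphate pH 7.0 + 0.01% (detergent screen) or 0.0001% Triton X-100; 5.3 nM AmpC reagent; cpd preinc 15 min RT; nitrocefin (800 uM stock) to start; A480 q20 s × 4 min; Activity was normalised to no-enzyme and no-compound control wells.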
# Sm TGR block: qHTS Assay for the Inhibitors of Schistosoma Mansoni Peroxiredoxins; 360,000 compounds, 3% hits; purified TGR, DTNB reduction, TNB absorbance 405 nm; Schistosoma mansoni thioredoxin glutathione reductase (TGR), Q962Y6; Potency, µM (titrated, usually from 114 µM), inactives show at the highest dose activity change, negative = inhibition, usual class: inhibitors; also: nearly all actives have a fitted effect of over 60% in size
#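 Kinetic colorimetric format: TGR-catalysed, NADPH-driven DTNB reduction monitored via TNB absorbance. Enzyme dispensed at 20 nM; compound exposure 15 min at room temperature before reaction start.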
# * = called active by the depositor; ? = inconclusive; / = not tested or not shown; [ ] = another dose, or the depositor's remark. Calls follow the shape of the dose curve; as a rule, active = well fitted curve in the direction sought with a large enough effect; inconclusive = small, poorly fitted or top-dose-only effect, or another doubt; inactive = no such curve, though single readings can be large; an effect the other way counts as inactive or inconclusive. Unless noted, % is scaled to controls: 0 for no effect and ±100 for the full control effect; potency is read from the fitted curve at half-maximal effect.
SMILES,AmpC detergent,AmpC no deterg,Sm TGR block
CC(C)N1CCC(N2CCN(CC#Cc3ccccc3)CC2CCO)CC1 (stereo not given),-7.1%,0.5%,?
Cn1c(-c2ccccc2)c(CCO)c2ccccc21,0.4%,-5.0%,-12.5%
COc1ccc(NC(=O)C(c2ccccn2)N(C(C)=O)c2ccc(C)cc2)cc1 (stereo not given),-4.1%,-20.1%,-4.2%
O=C1/C(=C/c2ccco2)SC(=S)N1CCC(=O)N1CCCCC1CCO (stereo not given),1.9%,63.8%,22.4µM*
O=C(OCC(=O)N1CCN(c2ccccc2)CC1)c1ccccn1,-3.8%,-2.5%,-9.9%
Cc1ccc(N(Cc2cc3ccc(C)cc3[nH]c2=O)C(=O)c2ccco2)c(C)c1,7.6%,-25.1%,8.91µM*
COc1ccccc1CNC(=O)CCCn1c(=O)c2cccn2c2ccccc21,17.9%,/,8.3%
COc1ccc(OC)c(N(CC(=O)NCCSCc2ccco2)S(=O)(=O)c2ccccc2)c1,3.8%,47.5%,44.7µM*
CCc1cccc(Nc2cnn(C34C[C@@H]5C[C@@H](CC(CC(=O)O)(C5)C3)C4)c(=O)c2Cl)c1,-0.2%,-5.9%,10.0%
CCN(CC)C(=O)c1cc([N+](=O)[O-])cc2c1-c1ccc([N+](=O)[O-])cc1C2=C(C#N)C#N,1.5%,-33.3%,3.98µM*
CC(=O)Nc1ccc(C(=O)N(C)C(C(=O)Nc2ccc(C)cc2)c2ccccn2)cc1 (stereo not given),2.8%,-29.3%,-4.1%
O=C(c1ccccc1)N1c2nc(-c3ccco3)nn2C2(CCCCC2)[C@@H]2CCCC[C@@H]21,3.2%,/,?
COc1cc2c(cc1NC(=O)Nc1ccc(F)cc1)oc1ccccc12,?,14.1µM*,-8.2%
Cc1cccc(NC(=O)CNC(=O)CSc2nnc(C(F)(F)F)n2C)c1C,3.1%,7.4%,-9.3%
O=C(/C=C/c1ccc(-c2ccccc2)o1)c1ccccc1,-14.8%,-32.7%,?
O=C(CSc1nnc2c(n1)[nH]c1ccccc12)Nc1cccc(S(=O)(=O)N2CCOCC2)c1,-7.0%,-29.3%,2.1%
c1csc(-c2nn3cnnc3c3ccccc23)c1,4.9%,-33.8%,9.4%
Cc1ccc(NC(=O)C2CC(=O)Nc3ncnn32)c(C)c1 (stereo not given),?,-16.7%,56.2µM*
O=C1Nc2cc(C(=O)N3CCC4(CC3)OCCO4)ccc2NC1CSCc1cccc(F)c1 (stereo not given),1.2%,79.4%,50.1µM*
Cc1ccc(NCC(=O)c2ccccc2)cc1Cl,-4.3%,0.316µM*,-6.6%
Cc1ccc(CCN2CCN=C2N(C)C)cc1,3.4%,3.6%,0.9%
CCN(CC)S(=O)(=O)c1ccc2[nH]c(=O)cc(C(=O)Nc3ccccc3N3CCOCC3)c2c1,5.4%,28.9%,1.1%
CCOC(=O)C1=C(C)N=c2s/c(=C\c3ccncc3)c(=O)n2C1c1ccc2c(c1)OCO2 (stereo not given),?,24.9%,-14.1%
COc1ccc(C(=O)/C=C/Sc2nc3ccccc3o2)cc1,2.0%,-25.8%,0.316µM*
COc1cccc(CCNC(=O)C2CCC(=O)N(Cc3cccc(OC)c3)C2)c1 (stereo not given),-7.9%,26.3%,3.7%
SMILES,AmpC detergent,AmpC no deterg,Sm TGR block
Cc1cccc(C(=O)CC(=O)c2cc(Cl)ccc2O)c1,-6.8%,-40.8%,-3.9%
COc1cc(CNc2ccc(N3CCCC3)cc2)ccc1OCc1ccccc1F,?,-27.0%,?
O=S(=O)(NCc1cn2ccsc2n1)c1ccc(Oc2ccccc2)cc1,0.1%,3.98µM*,1.5%
O=c1nc(Nc2ccc([N+](=O)[O-])cc2)[nH]c(=O)[nH]1,-1.2%,-4.7%,6.6%
COc1ccc(-c2onc(C)c2C)cc1S(=O)(=O)N(C)Cc1ccco1,4.9%,/,2.2%
COc1ccc(/C=N/Nc2nc(=O)[nH]nc2C)cc1[N+](=O)[O-],-2.7%,-5.9%,-5.9%
Cc1csc(NC(=O)/C=C/c2ccc(C)o2)n1,-6.7%,-26.6%,20µM*
CCOC(=O)c1cc(COc2cc(Cl)cc(Cl)c2)on1,3.3%,-5.6%,29.3%
N#CC1=C(N)Oc2n[nH]c(-c3cccs3)c2C1c1ccco1 (stereo not given),?,-25.9%,31.6µM*
COc1cc2[nH]c(=O)n(Cc3ccc(C(=O)NCc4ccccc4)cc3)c(=O)c2cc1OC,7.9%,/,1.1%
COCCNC(=O)Cn1nc(-c2ccc(C)cc2)ccc1=O,?,-8.4%,-3.2%
COC(=O)C(CC(=O)c1ccc(Cl)cc1)c1ccc(C(C)C)cc1 (stereo not given),1.1%,0.251µM*,-3.2%
COCC1CCN(C(=O)CCc2nnc(CCCCc3ccccc3)o2)CC1,7.9%,101.8%,-1.0%
COc1cccc(NC(=O)/C=C/c2ccco2)c1,-12.2%,-43.4%,10µM*
Cc1ccc(S(=O)(=O)CCC(=O)Nc2ccccc2C)cc1,-1.1%,-10.6%,39.8µM*
COc1ccc(-c2csc(Nc3ccc(S(N)(=O)=O)cc3)n2)cc1OC,-4.6%,15.8µM*,-3.5%
Cc1ccc(CNc2ccc([N+](=O)[O-])cc2C(N)=O)cc1,-7.2%,-7.8%,-11.2%
CCN(CC(=O)Nc1ccc(OC)cc1)C(=O)c1cc(S(=O)(=O)N2CCOCC2)ccc1N1CCCC1,0.0%,44.5%,0.2%
C=CC[C@H](CC(=O)NCCO)C(=O)N[C@H](COC(=O)[C@@H](CC=C)Cc1ccc(F)cc1)C(C)(C)C,/,246.1%,/
Cc1ccc(C(=O)N2CCN(Cc3ccccc3)CC2)o1,-5.5%,0.8%,-13.5%
O=C(OCC(=O)N1CCc2ccccc21)C1=COCCO1,?,3.5%,22.4µM*
CCS(=O)(=O)N1CCc2cc(C(=O)Nc3cc(Cl)ccc3C)ccc21,21.7%,/,1.6%
CCc1nc(N2CCN(C(C)=O)CC2)c2c3c(sc2n1)CC(C(C)(C)C)CC3 (stereo not given),?,13.4%,0.1%
Cc1ccc(C2=NN(C(=O)CSc3nc4ncc(Cl)cc4[nH]3)C(c3ccco3)C2)cc1 (stereo not given),?,10µM*,14.1µM*
Cc1ccc(Cl)cc1N1C(=O)CC(Sc2ncccn2)C1=O (stereo not given),1.6%,-17.2%,25.1µM*
SMILES,AmpC detergent,AmpC no deterg,Sm TGR block
O=C(CN1C(=O)CCS(=O)(=O)c2ccccc21)Nc1ccc(Cl)cc1,0.9%,8.1%,50.1µM*
CC(C)(C)CC(=O)NC(=S)Nc1ccccc1[N+](=O)[O-],-10.3%,-42.2%,-15.1%
Cc1ccccc1OCC(=O)OCC(=O)NCCNC(=O)COC(=O)COc1ccccc1C,-2.0%,211.2%,-0.6%
CCCCCCC(=O)Cc1cc(OC)c(OC)cc1C=C(C(=O)OCC)C(=O)OCC,?,178.4%,39.8µM*
COc1cccc(N2CC(C(=O)Nc3nnc(SCC(=O)NC4CCCC4)s3)CC2=O)c1 (stereo not given),3.7%,-9.2%,-17.2%
O=C(NCc1nnc(SCC(=O)N2CCOCC2)o1)c1cccs1,-3.8%,-14.3%,-8.1%
C(=C\c1nc2ccccc2[nH]1)/c1ccccc1,-8.7%,-36.4%,9.2%
CCOC(=O)c1cnn2c(C(F)(F)F)cc(-c3ccc(Br)cc3)nc12,7.4%,/,39.8µM*
